According to PubChem BioAssay AID1159580 (chemical genetic matrix, 2015):
“And” between values parts separate entries of the source, which are not always exact repeats. Identical values can stand only once. Out of some 5,500 compounds screened, about 2,000 (36%) were called active. Inconclusive results (about 18%) are left out. The list shows a part of the results. Unmarked numbers belong to inactive results. Rule as the data show it: active = normalized growth mostly below about 0.91 (no sharp cut-off); inconclusive = no clear call, values can overlap the other calls; inactive = mostly above about 0.92.

Experiment: chemical genetic growth profiling, strain panel (AID 1159580);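 also: tested at 20 µM; growth read once vehicle control cultures reached saturation at 30 °C; 1 = growth at the plate median or of vehicle wells; lower values mean less growth of the strain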
Conditions: S. cerevisiae deletion strains, growth OD

Work on `COC(=O)Nc1nc2ccc(C(=O)c3ccccc3)cc2[nH]1` yielded a normalized growth (locus YAL013W, strain DEP1, hits give low values) of 1.02, a normalized growth (locus YAL021C, strain ccr4, hits give low values) of 0.95 and a normalized growth (locus YAL026C, strain drs2, hits give low values) of 0.963. The normalized growth (locus YAL030W, strain snc1, hits give low values) was 0.983, the normalized growth (locus YBL061C, strain skt5, hits give low values) was 0.903 (active) and the normalized growth (locus YBR009C, strain hhf1, hits give low values) was 0.898 (active). For the same molecule, the normalized growth (locus YBR021W, strain FUR4, hits give low values) was 0.97, the normalized growth (locus YBR023C, strain chs3, hits give low values) was 0.913 (active) and the normalized growth (locus YBR171W, strain sec66, hits give low values) was 1.01. For the same molecule, the normalized growth (locus YBR229C, strain ROT2, hits give low values) was 1.02, the normalized growth (locus YBR231C, strain swc5, hits give low values) was 0.261 (active) and the normalized growth (locus YBR279W, strain paf1, hits give low values) was 0.958. The normalized growth (locus YCL011C, strain gbp2, hits give low values) was 0.962, the normalized growth (locus YCL016C, strain dcc1, hits give low values) was 0.902 (active) and the normalized growth (locus YCL029C, strain bik1, hits give low values) was 0.781 (active). The normalized growth (locus YCL069W, strain vba3, hits give low values) was 0.98, the normalized growth (locus YCR088W, strain abp1, hits give low values) was 0.977 and the normalized growth (locus YDL005C, strain med2, hits give low values) was 0.959. For the same molecule, the normalized growth (locus YDL035C, strain GPR1, hits give low values) was 0.967, the normalized growth (locus YDL040C, strain nat1, hits give low values) was 0.992 and the normalized growth (locus YDL074C, strain BRE1, hits give low values) was 0.924. The normalized growth (locus YDL101C, strain DUN1, hits give low values) was 1.03, the normalized growth (locus YDL134C, strain PPH21, hits give low values) was 1.01 and the normalized growth (locus YDL185W, strain tfp1, hits give low values) was 1.04. It also gave a normalized growth (locus YDL192W, strain arf1, hits give low values) of 0.99, a normalized growth (locus YDR001C, strain nth1, hits give low values) of 0.976 and a normalized growth (locus YDR069C, strain doa4, hits give low values) of 0.952. The normalized growth (locus YDR101C, strain arx1, hits give low values) was 0.998, the normalized growth (locus YDR137W, strain rgp1, hits give low values) was 0.84 (active) and the normalized growth (locus YDR150W, strain NUM1, hits give low values) was 1.01. For the same molecule, the normalized growth (locus YDR159W, strain sac3, hits give low values) was 0.861 (active), the normalized growth (locus YDR162C, strain NBP2, hits give low values) was 1.01 and the normalized growth (locus YDR195W, strain ref2) was 0.979. The normalized growth (locus YDR297W, strain sur2, hits give low values) was 0.963, the normalized growth (locus YDR318W, strain mcm21, hits give low values) was 0.954 and the normalized growth (locus YDR334W, strain swr1, hits give low values) was 0.627 (active). It also gave a normalized growth (locus YDR335W, strain msn5, hits give low values) of 0.99, a normalized growth (locus YDR388W, hits give low values) of 0.982 and a normalized growth (locus YDR392W, strain spt3, hits give low values) of 0.805. The normalized growth (locus YDR502C, strain sam2, hits give low values) was 0.958, the normalized growth (locus YEL003W, strain gim4, hits give low values) was 0.173 (active) and the normalized growth (locus YEL037C, strain rad23, hits give low values) was 0.981. It also gave a normalized growth (locus YEL061C, strain CIN8 (second series), hits give low values) of 0.976, a normalized growth (locus YEL061C, strain CIN8, hits give low values) of 1 and a normalized growth (locus YER015W, strain faa2, hits give low values) of 0.974. The normalized growth (locus YER016W, strain bim1, hits give low values) was 0.935, the normalized growth (locus YER110C, hits give low values) was 1.02 and the normalized growth (locus YER111C, strain swi4, hits give low values) was 0.997. It also gave a normalized growth (locus YER155C, strain BEM2 (second series), hits give low values) of 0.896, a normalized growth (locus YER155C, strain BEM2, hits give low values) of 0.981 and a normalized growth (locus YER167W, strain BCK2, hits give low values) of 0.94. It also gave a normalized growth (locus YFR010W, strain ubp6, hits give low values) of 0.98, a normalized growth (locus YGL078C, strain dbp3, hits give low values) of 0.974 and a normalized growth (locus YGL086W, strain mad1, hits give low values) of 0.999. It also gave a normalized growth (locus YGL167C, strain pmr1, hits give low values) of 0.979, a normalized growth (locus YGL173C, strain kem1, hits give low values) of 0.981 and a normalized growth (locus YGL227W, strain vid30, hits give low values) of 0.977. The normalized growth (locus YGL240W, strain doc1, hits give low values) was 0.812 (active), the normalized growth (locus YGL248W, strain PDE1, hits give low values) was 0.99 and the normalized growth (locus YGL253W, strain hxk2, hits give low values) was 0.951. The normalized growth (locus YGR078C, strain PAC10, hits give low values) was 0.0909 (active), the normalized growth (locus YGR135W, strain pre9, hits give low values) was 0.948 and the normalized growth (locus YGR229C, strain SMI1, hits give low values) was 0.775 (active). The normalized growth (locus YGR252W, strain gcn5, hits give low values) was 0.916, the normalized growth (locus YHR013C, strain ard1, hits give low values) was 1 and the normalized growth (locus YHR027C, strain rpn1, hits give low values) was 0.931. The normalized growth (locus YHR030C, strain SLT2, hits give low values) was 1.01 and 0.956, the normalized growth (locus YHR079C, strain IRE1 (second series), hits give low values) was 0.999 and the normalized growth (locus YHR079C, strain IRE1, hits give low values) was 0.937. For the same molecule, the normalized growth (locus YHR094C, strain hxt1, hits give low values) was 1, the normalized growth (locus YHR129C, strain ARP1, hits give low values) was 0.969 and the normalized growth (locus YHR142W, strain chs7, hits give low values) was 0.872 (active). The normalized growth (locus YHR200W, strain rpn10, hits give low values) was 0.917 (active), the normalized growth (locus YIL066C, strain RNR3, hits give low values) was 1.01 and the normalized growth (locus YIL073C, strain SPO22, hits give low values) was 0.998. For the same molecule, the normalized growth (locus YIL125W, strain kgd1, hits give low values) was 0.971, the normalized growth (locus YIR030C, strain dcg1, hits give low values) was 1 and the normalized growth (locus YJL092W, strain hpr5, hits give low values) was 0.965. The normalized growth (locus YJL095W, strain BCK1 (second series), hits give low values) was 0.996, the normalized growth (locus YJL095W, strain BCK1, hits give low values) was 1.06 and 0.938 and the normalized growth (locus YJL115W, strain asf1, hits give low values) was 0.977. The normalized growth (locus YJL129C, strain trk1, hits give low values) was 0.906, the normalized growth (locus YJL134W, strain LCB3, hits give low values) was 1 and the normalized growth (locus YJL154C, strain vps35, hits give low values) was 0.981. The normalized growth (locus YJL164C, strain tpk1, hits give low values) was 0.957, the normalized growth (locus YJL166W, strain qcr8, hits give low values) was 0.868 (active) and the normalized growth (locus YJL168C, strain set2, hits give low values) was 1. The normalized growth (locus YJL187C, strain SWE1 (second series), hits give low values) was 1.01, the normalized growth (locus YJL187C, strain SWE1, hits give low values) was 0.934 and the normalized growth (locus YJR043C, strain POL32, hits give low values) was 0.867. The normalized growth (locus YJR066W, strain TOR1, hits give low values) was 0.819 (active).
